Data as given in the supplement of paper PMC13380429.

Tests used:
[1] = test system: Vero E6 infected with SARS-CoV-2; experiment: inhibition of SARS-CoV-2 cytopathic effect; higher = more antiviral protection, active = above 15; conditions: 48 h
[2] = test system: Vero E6 infected with SARS-CoV-2; experiment: morphology score (similarity to uninfected cells); higher = more like uninfected cells; conditions: 24 h
[3] = test system: Vero E6 infected with SARS-CoV-2; experiment: SARS-CoV-2 infection rate relative to infected DMSO; higher = more infection, active = 60 or less; conditions: 24 h

SMILES | inhibition of SARS-CoV-2 cytopathic effect ([1]; 1 nM) | inhibition of SARS-CoV-2 cytopathic effect ([1]; 8.33 nM) | inhibition of SARS-CoV-2 cytopathic effect ([1]; 100 nM) | inhibition of SARS-CoV-2 cytopathic effect ([1]; 833.33 nM) | inhibition of SARS-CoV-2 cytopathic effect ([1]; 10000 nM) | morphology score [2] | SARS-CoV-2 infection rate [3]
COCCCOc1ccnc(C[S+]([O-])c2nc3ccccc3[nH]2)c1C (centres undefined) [rabeprazole] | -0.56% (inactive) | -0.31% (inactive) | 2.14% (inactive) | – | – | – | –
COc1ccc2c(c1)CN(C)CC2c1ccc(Cl)c(Cl)c1 (centres undefined) [diclofensine] | 3.38% (inactive) | 2.5% (inactive) | -1.16% (inactive) | 3.57% (inactive) | 1.83% (inactive) | – | –
CC(C)N(CCCNC(=O)Nc1ccc(C(C)(C)C)cc1)C[C@H]1O[C@@H](n2cc(Br)c3c(N)ncnc32)[C@H](O)[C@@H]1O (10 µM) | – | – | – | – | – | -0.0211 | 120% (inactive)
CC[C@@]1([C@H]2O[C@H]([C@H]3O[C@@](O)(CO)[C@H](C)C[C@@H]3C)C[C@H]2C)CC[C@H]([C@@]2(C)CC[C@]3(C[C@H](O)[C@@H](C)[C@@H]([C@H](C)[C@H](OC)[C@@H](C)C(=O)O)O3)O2)O1 | -2.66% (inactive) | -0.7% (inactive) | 2.93% (inactive) | 27.6% (active) | 52.5% (active) | – | –
COc1cccc(C=NCCN=Cc2cccc(OC)c2[O-])c1[O-].[Cl-].[Mn+3] (10 µM) | – | – | – | – | – | -0.0731 | 95% (inactive)
CCc1cc(C(C)=O)c(O)cc1OCCCCCC(C)(C)c1nn[nH]n1 | -2.28% (inactive) | 0.23% (inactive) | 0.43% (inactive) | – | – | – | –
CC(CN(C)C)CN1c2ccccc2CCc2ccccc21 (centres undefined) [trimipramine] (10 µM) | – | – | – | – | – | 0.451 | 80.5% (inactive)
CC(C)C[C@H](NC(=O)N1CCCCCC1)C(=O)N[C@H](Cc1cn(C)c2ccccc12)C(=O)N[C@H](Cc1ccccn1)C(=O)O | -0.85% (inactive) | 2.47% (inactive) | 0.97% (inactive) | -2.82% (inactive) | 2.44% (inactive) | – | –
O=C1c2ccccc2C(Cc2ccncc2)(Cc2ccncc2)c2ccccc21 | 1.49% (inactive) | -1.95% (inactive) | -1.48% (inactive) | -2.88% (inactive) | -3.65% (inactive) | – | –
Cc1coc2c1C(=O)C(=O)c1c-2ccc2c1CCCC2(C)C [tanshinone-IIA] | -0.65% (inactive) | 2.92% (inactive) | 0.8% (inactive) | -7.33% (inactive) | -6.78% (inactive) | – | –
CC1CC(OC(=O)C(O)c2ccccc2)CC(C)(C)C1 (centres undefined) [cyclandelate] (10 µM) | – | – | – | – | – | 0.115 | 98% (inactive)
COc1cc(OC)cc(-c2ccc3c(-c4ccc(F)cc4)n[nH]c3n2)c1 (10 µM) | – | – | – | – | – | 0.102 | 106% (inactive)
O=C(O)CCCC[C@@H]1SC[C@@H]2NC(=O)N[C@@H]21 [biotin] (10 µM) | – | – | – | – | – | -0.0202 | 108% (inactive)
COCCOc1cnc2ccn([C@H](C)c3nnc4c(F)cc(-c5cnn(C)c5)cn34)c(=O)c2c1 (10 µM) | – | – | – | – | – | 0.0816 | 105% (inactive)
COc1cc(NC(=O)Nc2cccc(CNC(=O)O[C@H]3CCOC3)c2)ccc1-c1cnco1 [merimepodib] (10 µM) | – | – | – | – | – | 0.447 | 62.5% (inactive)
CN1CCN(C(=O)O[C@H]2c3nccnc3C(=O)N2c2ccc(Cl)cn2)CC1 (10 µM) | – | – | – | – | – | -0.0495 | 108% (inactive)
O=C(NOCCO)c1cc(CN2OCCCC2=O)c(F)c(F)c1Nc1ccc(I)cc1F (0.833333 µM) | – | – | – | – | – | -0.175 | 96.5% (inactive)
O=c1cc(-c2cccc3c2Sc2ccccc2S3)oc(N2CCOCC2)c1 | 2.07% (inactive) | -2.3% (inactive) | -0.67% (inactive) | 3.55% (inactive) | -1.33% (inactive) | – | –
NC(=O)c1cnc2[nH]ccc2c1N[C@@H]1[C@@H]2CC3C[C@H]1C[C@@](O)(C3)C2 | -1.55% (inactive) | -1.31% (inactive) | -1.46% (inactive) | -0.12% (inactive) | -1.65% (inactive) | – | –
Sc1nc2ccccc2s1 [benzo[d]thiazole-2(3H)-thione] | -1.3% (inactive) | 0.55% (inactive) | -0.47% (inactive) | – | – | – | –
CC(=O)N[C@H]1[C@H]([C@H](O)[C@H](O)CO)OC(C(=O)O)=C[C@@H]1NC(=N)N [zanamivir] | 0.39% (inactive) | 0.16% (inactive) | -0.26% (inactive) | 2.6% (inactive) | 2.28% (inactive) | – | –
C[N+]1(C)CCc2cc3c(cc2[C@H]1[C@@H]1OC(=O)c2c1ccc1c2OCO1)OCO3 [bicuculline-methochloride-(-)] | -4.58% (inactive) | 0.48% (inactive) | 0.65% (inactive) | 3.59% (inactive) | -2.23% (inactive) | – | –

SMILES | inhibition of SARS-CoV-2 cytopathic effect ([1]; 1 nM) | inhibition of SARS-CoV-2 cytopathic effect ([1]; 8.33 nM) | inhibition of SARS-CoV-2 cytopathic effect ([1]; 100 nM) | inhibition of SARS-CoV-2 cytopathic effect ([1]; 833.33 nM) | inhibition of SARS-CoV-2 cytopathic effect ([1]; 10000 nM) | morphology score [2] | SARS-CoV-2 infection rate [3]
N#C/C(=C\c1ccc(O)c(O)c1)C(=O)OCCc1cccs1 | 1.43% (inactive) | 1.78% (inactive) | 7.36% (inactive) | -1.53% (inactive) | 1.2% (inactive) | – | –
CC(=O)SC[C@@H](Cc1ccccc1)C(=O)NCC(=O)OCc1ccccc1 (racemic) [racecadotril] | 1.48% (inactive) | 1.8% (inactive) | 0.82% (inactive) | 1.15% (inactive) | -5.3% (inactive) | – | –
NC(=O)c1ccc(-c2nc(-c3ccccn3)c(-c3ccc4c(c3)OCO4)[nH]2)cc1 | -0.24% (inactive) | 0.7% (inactive) | 0.26% (inactive) | -3.74% (inactive) | -3.14% (inactive) | – | –
O=C1O[C@H]([C@@H](O)CO)C([O-])=C1O.[Na+] [sodium-ascorbate] | -1.43% (inactive) | 0.79% (inactive) | 0.39% (inactive) | 1.19% (inactive) | 2.74% (inactive) | – | –
Cc1ccc(NC2=NCCN2)c(Cl)c1 [tolonidine] | 1.65% (inactive) | 0.34% (inactive) | 0.64% (inactive) | -0.01% (inactive) | 0.42% (inactive) | – | –
S=C(NCc1ccc2c(c1)OCO2)N1CCN(c2ncnc3c2oc2ccccc23)CC1 [amuvatinib] | 3.11% (inactive) | -0.46% (inactive) | 1.46% (inactive) | 2.33% (inactive) | -1.9% (inactive) | – | –
c1ccc2sc(N3CCN(Cc4ccc5c(c4)OCO5)CC3)nc2c1 [2-[1-(4-piperonyl)piperazinyl]benzothiazole] | -3.54% (inactive) | -1.04% (inactive) | -3.92% (inactive) | -3.68% (inactive) | -2.73% (inactive) | – | –
CCCCOc1ccc(OCCCN2CCOCC2)cc1 [pramoxine] | -3.87% (inactive) | -1.02% (inactive) | -1.18% (inactive) | -1.83% (inactive) | 0.79% (inactive) | – | –
c1ccc(C[C@H](c2ccccc2)N2CCCCC2)cc1 (racemic) [1-(1,2-diphenylethyl)piperidine-(+/-)] | 0.78% (inactive) | 0.67% (inactive) | 0.96% (inactive) | 0.92% (inactive) | 2.17% (inactive) | – | –
C=CCN1CC[C@]23c4c5ccc(O)c4O[C@H]2[C@@H](OCCOCCOCCOCCOCCOCCOCCOC)CC[C@@]3(O)[C@H]1C5 [naloxegol] | 2.88% (inactive) | 0.75% (inactive) | 1.49% (inactive) | 0.6% (inactive) | -1.7% (inactive) | – | –
CC(C)[C@H]1c2ccc(F)cc2CC[C@@]1(CCN(C)CCCc1nc2ccccc2[nH]1)OC(=O)C1CC1 | 1.78% (inactive) | 2.76% (inactive) | 7.24% (inactive) | -2.65% (inactive) | -19.3% (inactive) | – | –
COc1ccccc1Oc1c(NS(=O)(=O)c2ccc(C)cn2)nc(-c2ccncc2)nc1OC | 1.47% (inactive) | 2.09% (inactive) | 1.19% (inactive) | 2.9% (inactive) | -4.64% (inactive) | – | –
CC(C)(C)C(=O)Oc1ccc(S(=O)(=O)Nc2ccccc2C(=O)NCC(=O)O)cc1 [sivelestat] | 1.78% (inactive) | -0.24% (inactive) | 0.61% (inactive) | 1.84% (inactive) | -1.94% (inactive) | – | –
Oc1cccc(Nc2ccc(Nc3cccc(O)c3)nn2)c1 [beta-amyloid-synthesis-inhibitor] | -0.67% (inactive) | 1.31% (inactive) | 0.24% (inactive) | 1.07% (inactive) | 4.99% (inactive) | – | –
Cc1nc(Nc2cnn(C3CCNCC3)c2)nc2c1N(C)C(=O)c1cc3ccccc3cc1N2C | 2.64% (inactive) | -1.33% (inactive) | -2.15% (inactive) | 1.63% (inactive) | 48.4% (active) | – | –
CCCCCCCCCCCCCCCCO [1-hexadecanol] | -1.82% (inactive) | 0.36% (inactive) | -0.66% (inactive) | -0.99% (inactive) | -4.02% (inactive) | – | –
Cc1ccc(C(=O)N(CCCN)[C@@H](c2oc3cc(Cl)ccc3c(=O)c2Cc2ccccc2)C(C)C)cc1 | 1.81% (inactive) | -1.04% (inactive) | -0.8% (inactive) | -2.79% (inactive) | -24.6% (inactive) | – | –
CNC(=O)c1ccc(Nc2ncc(C(F)(F)F)c(NCc3nccnc3N(C)S(C)(=O)=O)n2)cc1 [defactinib] | -2.21% (inactive) | -4.25% (inactive) | -0.22% (inactive) | -2.59% (inactive) | -4.28% (inactive) | – | –
O=C(Nc1cccc(Nc2ncc(Br)c(NCCc3cnc[nH]3)n2)c1)N1CCCC1 | -2.91% (inactive) | -2.57% (inactive) | -1% (inactive) | -2.29% (inactive) | -4.48% (inactive) | – | –
CC(=O)NO [acetohydroxamic-acid] | 4.31% (inactive) | 3.09% (inactive) | -3.04% (inactive) | 2.55% (inactive) | 3.32% (inactive) | – | –
CN1CCN(C(=O)O[C@H]2c3nccnc3C(=O)N2c2ccc(Cl)cn2)CC1 | 0.72% (inactive) | 1.71% (inactive) | 2.86% (inactive) | 2.34% (inactive) | 0.85% (inactive) | – | –
